Laboratory results taken from PubChem BioAssay (EPA / NIEHS).
Records with an inconclusive call do not appear. Calls of active or inactive are those of the source. How the source made its calls, unless noted: active means hit-call score of the fitted dose curve at least 0.9, where 1 is the maximum; inactive means score below 0.9.

Experiments:
[1] = ATG_PXRE_CIS: Attagene CIS-FACTORIAL HepG2 Assay for human Pregnane X Receptor Element (PXRE) (AID 2282957); conditions: HepG2 Attagene CIS-FACTORIAL PXRE reporter, mRNA; actives raise or lower the signal
Summary of the method: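 Read-out: fluorescence of reporter-specific RT-PCR products resolved by capillary electrophoresis, fitted bidirectionally relative to DMSO. Human HepG2 liver cells carried transfected cis-promoter reporter units and were exposed to chemicals for 24 h.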

[2] = ATG_PPRE_CIS: Attagene CIS-FACTORIAL HepG2 Assay for human Peroxisome Proliferator-activated Response Element (PPRE) (AID 2282958); conditions: HepG2 PPRE cis-element reporter, Attagene transcription factor profiling; actives raise or lower the signal
Summary of the method: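 In this cell-based multiplex, a PPRE cis element drives a reporter sequence in transiently transfected HepG2 cells. Following 24 h treatment, labeled cDNA amplicons are sized and quantified by capillary electrophoresis, with DMSO defining baseline.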

[3] = ATG_RORE_CIS: Attagene CIS-FACTORIAL HepG2 Assay for human RAR-related Orphan Receptor Element (RORE) (AID 2282959); conditions: HepG2 Attagene cis-factorial RORE reporter, mRNA; actives raise or lower the signal
Summary of the method: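 Endogenous factor activity at a cis response element is read as reporter transcript levels in HepG2 cells, 24 h post-dose. Transcripts are quantified by RT-PCR with capillary electrophoresis, and data fitted in both directions against DMSO.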

[4] = ATG_Sox_CIS: Attagene CIS-FACTORIAL HepG2 Assay for human SRY-box transcription factor (SOX) (AID 2282960); conditions: HepG2 Attagene cis-factorial SOX reporter, mRNA; actives raise or lower the signal
Summary of the method: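 Measures mRNA induction of a SOX1-associated reporter in HepG2 after 24 h dosing. Fluorescently labelled RT-PCR fragments are separated by capillary electrophoresis, and gain or loss relative to DMSO control is fitted.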

[5] = target: Transcription factor Sp1 (Homo sapiens) (UniProt P08047); experiment: ATG_Sp1_CIS: Attagene CIS-FACTORIAL HepG2 Assay for human Specificity Protein 1 (Sp1) (AID 2282961); conditions: HepG2 Sp1 cis-reporter transcription, actives raise or lower the signal
Sequence of Transcription factor Sp1 (Homo sapiens) (P08047 whole entry, looked up): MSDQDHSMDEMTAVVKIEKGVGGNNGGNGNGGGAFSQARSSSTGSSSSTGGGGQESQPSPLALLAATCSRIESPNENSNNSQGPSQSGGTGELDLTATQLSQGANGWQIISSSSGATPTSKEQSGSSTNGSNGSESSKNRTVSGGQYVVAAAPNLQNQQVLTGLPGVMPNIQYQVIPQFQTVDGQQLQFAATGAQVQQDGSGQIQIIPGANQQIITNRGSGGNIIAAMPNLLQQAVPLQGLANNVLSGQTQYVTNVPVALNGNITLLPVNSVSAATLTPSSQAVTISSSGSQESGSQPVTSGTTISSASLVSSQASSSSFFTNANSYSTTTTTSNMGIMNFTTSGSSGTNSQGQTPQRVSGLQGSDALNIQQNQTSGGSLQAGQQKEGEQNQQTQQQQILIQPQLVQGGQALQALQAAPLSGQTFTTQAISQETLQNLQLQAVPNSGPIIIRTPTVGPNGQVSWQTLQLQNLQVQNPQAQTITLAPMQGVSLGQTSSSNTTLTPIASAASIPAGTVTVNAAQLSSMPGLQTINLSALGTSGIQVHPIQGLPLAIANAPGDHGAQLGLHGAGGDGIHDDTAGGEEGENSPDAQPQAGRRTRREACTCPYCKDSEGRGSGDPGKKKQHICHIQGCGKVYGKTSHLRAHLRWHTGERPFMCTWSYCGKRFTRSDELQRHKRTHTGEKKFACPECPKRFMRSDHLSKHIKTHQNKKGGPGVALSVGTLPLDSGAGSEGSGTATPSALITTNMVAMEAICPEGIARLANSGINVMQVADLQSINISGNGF
Summary of the method: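 Cells: HepG2, transiently transfected with cis-regulated multiplexed reporters. Exposure: 24 h. Detection: reporter transcripts amplified, fluorescently labeled, restriction-digested and sized by capillary electrophoresis. Analysis: bidirectional fit relative to DMSO.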

[6] = ATG_SREBP_CIS: Attagene CIS-FACTORIAL HepG2 Assay for human Sterol Regulatory Element Binding (SREBP) (AID 2282962); conditions: HepG2 Attagene cis-factorial SREBP reporter, mRNA; actives raise or lower the signal
Summary of the method: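 Readout: fluorescent reporter-transcript peaks resolved by capillary electrophoresis after RT-PCR. Cells were human HepG2 carrying transfected cis-promoter reporter constructs, dosed for 24 h. Gain or loss of signal was fitted against DMSO controls.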

[7] = target: Signal transducer and activator of transcription 3 (Homo sapiens) (UniProt P40763); experiment: ATG_STAT3_CIS: Attagene CIS-FACTORIAL HepG2 Assay for human Signal Transducer and Activator of Transcription 3 (STAT3) (AID 2282963); conditions: HepG2, Attagene cis-factorial STAT3 reporter transcription; actives raise or lower the signal
Sequence of Signal transducer and activator of transcription 3 (Homo sapiens) (P40763 whole entry, looked up): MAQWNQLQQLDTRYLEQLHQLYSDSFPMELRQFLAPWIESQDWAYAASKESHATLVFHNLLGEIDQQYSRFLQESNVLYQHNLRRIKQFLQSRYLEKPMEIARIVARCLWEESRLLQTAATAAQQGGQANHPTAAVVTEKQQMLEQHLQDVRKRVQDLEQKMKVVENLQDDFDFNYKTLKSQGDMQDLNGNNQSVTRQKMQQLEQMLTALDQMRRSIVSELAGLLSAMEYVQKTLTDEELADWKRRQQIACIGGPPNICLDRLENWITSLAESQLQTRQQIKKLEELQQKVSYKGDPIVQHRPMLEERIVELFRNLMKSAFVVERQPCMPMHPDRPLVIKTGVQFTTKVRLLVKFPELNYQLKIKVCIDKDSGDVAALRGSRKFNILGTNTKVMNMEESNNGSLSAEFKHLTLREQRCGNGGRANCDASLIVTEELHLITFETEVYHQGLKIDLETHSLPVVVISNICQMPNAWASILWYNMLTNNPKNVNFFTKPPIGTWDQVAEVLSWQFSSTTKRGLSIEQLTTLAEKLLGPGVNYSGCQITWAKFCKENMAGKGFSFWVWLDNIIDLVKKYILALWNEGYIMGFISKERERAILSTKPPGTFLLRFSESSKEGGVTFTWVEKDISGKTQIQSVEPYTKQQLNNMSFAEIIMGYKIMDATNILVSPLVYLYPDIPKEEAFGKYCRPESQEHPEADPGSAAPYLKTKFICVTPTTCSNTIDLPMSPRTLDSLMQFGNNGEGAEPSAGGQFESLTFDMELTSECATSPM
Summary of the method: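 HepG2, MRTU-transfected, 24 h dosing. RNA → RT → PCR → FAM label → HpaI → CE. Bidirectional fit vs DMSO.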

[8] = ATG_TA_CIS: Attagene CIS-FACTORIAL HepG2 Assay for human TA Basal Promoter (AID 2282964); conditions: HepG2 Attagene CIS-factorial TA basal promoter reporter; actives raise or lower the signal
Summary of the method: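 Background internal-marker endpoint from a 52-component HepG2 cis-reporter panel. Cells treated 24 h; reporter transcripts quantified via RT-PCR and CE fluorescence against DMSO baseline.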

[9] = ATG_TCF_b_cat_CIS: Attagene CIS-FACTORIAL HepG2 Assay for human T-Cell-Factor with beta-catenin (TCF/b-cat) (AID 2282965); conditions: HepG2 TCF/beta-catenin cis-reporter transcription, actives raise or lower the signal
Summary of the method: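 HepG2 cells transiently transfected with multiple cis-promoter-regulated reporter transcription units, so endogenous transcription factor activity is measured. Reporter mRNA read 24 hours after dosing by RT-PCR, fluorescent labelling and capillary electrophoresis; bidirectional fitting against DMSO.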

[10] = ATG_TAL_CIS: Attagene CIS-FACTORIAL HepG2 Assay for human TAL Basal Promoter (AID 2282966); conditions: HepG2 Attagene cis-factorial TAL promoter reporter; actives raise or lower the signal;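 further: background control endpoint measuring basal TAL promoter reporter mRNA not a specific factor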
Summary of the method: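 HepG2, transient MRTU transfection, 24 h compound exposure; RNA → oligo(dT) RT → PCR → 6-FAM primer extension → HpaI digest → CE fluorescence. Bidirectional curve fit vs DMSO. Background-control readout.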

[11] = ATG_TGFb_CIS: Attagene CIS-FACTORIAL HepG2 Assay for human Transforming Growth Factor (TGF) (AID 2282967); conditions: HepG2 Attagene CIS TGFb reporter, mRNA transcription; actives raise or lower the signal
Summary of the method: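 Liver HepG2 line, cis-factorial reporter panel, 24 h dosing. Quantitation: RT-PCR products labeled with 6-FAM, cut with HpaI, resolved by capillary electrophoresis; DMSO-referenced bidirectional analysis.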

[12] = ATG_VDRE_CIS: Attagene CIS-FACTORIAL HepG2 Assay for human Vitamin D Receptor Element (VDRE) (AID 2282968); conditions: HepG2 VDRE cis-reporter transcription, actives raise or lower the signal
Summary of the method: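 Steps: transfect HepG2 with multiple reporter transcription units; dose chemicals 24 h; isolate RNA; RT-PCR; label with 6-FAM primer extension; HpaI digest; capillary electrophoresis. Curves fitted both directions against DMSO.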

[13] = target: Nuclear receptor subfamily 1 group I member 3 (Homo sapiens) (UniProt Q14994); experiment: ATG_CAR_TRANS: Attagene TRANS-FACTORIAL HepG2 Assay for human Constitutive Androstane Receptor (CAR) (AID 2282969; active means hit-call score of the fitted dose curve at least 0.9, where 1 is the maximum;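 further: activators raise reporter mRNA above DMSO so AC50 marks induction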); conditions: HepG2 Attagene TRANS-FACTORIAL CAR reporter
Sequence of Nuclear receptor subfamily 1 group I member 3 (Homo sapiens) (Q14994 whole entry, looked up, the tested form may be a part): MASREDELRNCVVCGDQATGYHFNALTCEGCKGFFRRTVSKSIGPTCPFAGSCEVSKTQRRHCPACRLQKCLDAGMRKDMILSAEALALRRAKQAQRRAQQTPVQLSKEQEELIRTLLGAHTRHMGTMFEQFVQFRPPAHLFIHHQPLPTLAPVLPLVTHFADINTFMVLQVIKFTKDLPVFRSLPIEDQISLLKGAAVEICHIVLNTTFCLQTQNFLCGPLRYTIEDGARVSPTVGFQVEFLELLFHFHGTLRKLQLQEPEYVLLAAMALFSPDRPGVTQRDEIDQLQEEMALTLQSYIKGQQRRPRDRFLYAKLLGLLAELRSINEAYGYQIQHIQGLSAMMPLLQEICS
Summary of the method: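 Steps: transient transfection of HepG2 with multiple GAL4-UAS reporter units; 24 h compound incubation; RNA isolation, RT-PCR, 6-FAM primer extension, HpaI digest; capillary electrophoresis. Gain-of-signal relative to DMSO negative control.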

[14] = target: X-box-binding protein 1 (Homo sapiens) (UniProt P17861); experiment: ATG_Xbp1_CIS: Attagene CIS-FACTORIAL HepG2 Assay for human X-box Binding Protein 1 (XBP1) (AID 2282972); conditions: HepG2 XBP1 cis-element reporter, Attagene multiplex; actives raise or lower the signal
Sequence of X-box-binding protein 1 (Homo sapiens) (P17861 whole entry, looked up, the tested form may be a part): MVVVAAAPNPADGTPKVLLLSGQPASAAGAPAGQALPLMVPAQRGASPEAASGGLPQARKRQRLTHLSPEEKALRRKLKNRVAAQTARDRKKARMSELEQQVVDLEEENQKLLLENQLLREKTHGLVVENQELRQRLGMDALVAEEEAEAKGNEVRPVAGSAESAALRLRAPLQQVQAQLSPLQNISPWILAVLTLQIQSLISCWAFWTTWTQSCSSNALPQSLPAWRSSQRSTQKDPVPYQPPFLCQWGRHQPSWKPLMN
Summary of the method: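 Read-out: fluorescent reporter mRNA fragments resolved by capillary electrophoresis after RT-PCR. Human HepG2 liver cells carried transfected cis-promoter reporter units and were exposed to chemicals for 24 hours. Gain or loss of signal fitted relative to DMSO baseline.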

[15] = ATG_GAL4_TRANS: Attagene TRANS-FACTORIAL HepG2 Assay for GAL4 (Internal Marker) (AID 2282976; active means hit-call score of the fitted dose curve at least 0.9, where 1 is the maximum); conditions: HepG2 Attagene TRANS GAL4 internal marker reporter
Summary of the method: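 RT-PCR/capillary electrophoresis readout of reporter mRNA. HepG2, transient MRTU transfection (GAL4-UAS reporters), 24 h compound exposure. Background-control endpoint, positive direction vs DMSO baseline.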

[16] = ATG_M_19_TRANS: Attagene TRANS-FACTORIAL HepG2 Assay for M19 Transcription Factor (Internal Marker) (AID 2282974; active means hit-call score of the fitted dose curve at least 0.9, where 1 is the maximum); conditions: HepG2 Attagene TRANS-FACTORIAL M19 internal marker reporter
Summary of the method: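 Reporter mRNA induction was measured in transfected HepG2 cells 24 h after dosing. Endpoint fitted upward relative to DMSO and serves as a background control within the multiplexed TRANS panel.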

[17] = target: Estrogen receptor (Homo sapiens) (UniProt P03372); experiment: ATG_ERa_TRANS: Attagene TRANS-FACTORIAL HepG2 Assay for human Estrogen Receptor alpha (ERa) (AID 2282970; active means hit-call score of the fitted dose curve at least 0.9, where 1 is the maximum); conditions: HepG2 Attagene TRANS ERa GAL4 reporter, mRNA
Sequence of Estrogen receptor (Homo sapiens) (P03372 whole entry, looked up, the tested form may be a part): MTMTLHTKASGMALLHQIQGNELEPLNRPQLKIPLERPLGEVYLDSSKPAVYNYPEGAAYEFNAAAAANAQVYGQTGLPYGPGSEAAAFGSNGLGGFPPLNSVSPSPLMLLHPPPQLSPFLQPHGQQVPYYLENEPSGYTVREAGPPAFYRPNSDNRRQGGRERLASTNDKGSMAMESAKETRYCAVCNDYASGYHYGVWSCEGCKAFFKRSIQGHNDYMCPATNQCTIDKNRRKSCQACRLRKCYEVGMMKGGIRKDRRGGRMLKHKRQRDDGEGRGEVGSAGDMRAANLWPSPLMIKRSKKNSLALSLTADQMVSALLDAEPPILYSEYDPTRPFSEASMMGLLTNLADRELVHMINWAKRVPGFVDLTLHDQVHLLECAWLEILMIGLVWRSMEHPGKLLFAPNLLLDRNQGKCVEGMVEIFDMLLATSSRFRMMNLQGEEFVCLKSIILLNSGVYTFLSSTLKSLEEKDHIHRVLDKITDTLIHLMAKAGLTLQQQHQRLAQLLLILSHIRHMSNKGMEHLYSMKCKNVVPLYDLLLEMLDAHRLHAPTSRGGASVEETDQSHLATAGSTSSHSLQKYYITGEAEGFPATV
Summary of the method: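 Reporter mRNA induction after 24 hours, detected by fluorescent RT-PCR and capillary electrophoresis, gives the read-out. Cells are HepG2 transiently transfected with GAL4-UAS reporter transcription units responding to chimeric NR-Gal4. Activity is taken as gain of signal over DMSO baseline.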

[18] = target: Steroid hormone receptor ERR1 (Homo sapiens) (UniProt P11474); experiment: ATG_ERRa_TRANS: Attagene TRANS-FACTORIAL HepG2 Assay for human Estrogen-Related Receptor alpha (ERRa) (AID 2282971; active means hit-call score of the fitted dose curve at least 0.9, where 1 is the maximum); conditions: HepG2 Attagene TRANS reporter, ERRa transactivation
Sequence of Steroid hormone receptor ERR1 (Homo sapiens) (P11474 whole entry, looked up, the tested form may be a part): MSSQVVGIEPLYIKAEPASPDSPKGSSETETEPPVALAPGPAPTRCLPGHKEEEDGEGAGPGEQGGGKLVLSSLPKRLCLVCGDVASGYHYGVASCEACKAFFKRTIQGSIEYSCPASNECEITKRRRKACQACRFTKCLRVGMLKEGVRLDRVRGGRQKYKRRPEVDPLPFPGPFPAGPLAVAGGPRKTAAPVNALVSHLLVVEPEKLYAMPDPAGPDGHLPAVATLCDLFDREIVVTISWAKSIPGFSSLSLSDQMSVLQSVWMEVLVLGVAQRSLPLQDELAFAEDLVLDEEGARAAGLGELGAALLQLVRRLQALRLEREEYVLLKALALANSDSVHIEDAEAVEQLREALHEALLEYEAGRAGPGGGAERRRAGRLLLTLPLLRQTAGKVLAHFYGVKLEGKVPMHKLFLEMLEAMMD
Summary of the method: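 Transfected HepG2, 24 h dosing, ERRa-Gal4 chimera driving GAL4-UAS reporter. Readout: reporter mRNA via RT-PCR plus capillary electrophoresis (fluorescence). Positive direction vs DMSO control.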

Measured: AC50

C1=Cc2cccc3cccc1c23
active: [1] 16.2 µM
not listed: [15] | [16] | [17] | [18]
inactive: all other assays above

c1ccc2c(c1)-c1cccc3cccc-2c13
active: [1] 26 µM
not listed: [16] | [17] | [18]
inactive: all other assays above

COC(=O)Nc1nc2ccccc2[nH]1
not listed: [15] | [17] | [18]
inactive: all other assays above

[O-][Cl+]O
not listed: [13] | [16]
inactive: all other assays above

Clc1ccc(C(c2ccc(Cl)cc2)C(Cl)Cl)cc1
active: [1] 8.73 µM | [5] 59.8 µM | [6] 56.4 µM | [12] 15.7 µM | [17] 16.2 µM | [14] 56.2 µM
not listed: [16] | [18]
inactive: all other assays above

O=[N+]([O-])c1ccc(Oc2ccc(Cl)cc2Cl)cc1
active: [1] 25.8 µM | [3] 27.5 µM | [8] 39.7 µM | [11] 100 µM | [12] 27.3 µM
not listed: [16] | [17]
inactive: all other assays above
